# MCL1-BIM inh = inhibitors of MCL1 binding to BIM-BH3, primary screen, biochemical, fluorescence polarization | Induced myeloid leukemia cell differentiation protein Mcl-1 (Homo sapiens), Q07820 | GST-MCL1 / FITC-Bim-BH3 fluorescence polarization | hit rate 0.68% among 320,000 | inhibition, % at 10.9 µM;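 active = inhibition above the mean inhibition of all tested compounds plus 3 SD, set per campaign, cut at about 40% in these data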;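 note: 0% = DMSO wells and 100% = unlabeled Bim-BH3 peptide control; higher means more loss of mP so more displacement of Bim peptide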
# BCLXL inh = inhibitors of human Bcl-xL, primary screen, biochemical, fluorescence polarization, HTS; AID 2129, 2009; hit rate 0.7% among 320,000; Bcl-2-like protein 1 (Homo sapiens), Q07817; GST-Bcl-xL / FITC-Bim BH3 peptide fluorescence polarization; inhibition, % at 10.9 µM;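 active = inhibition above the mean of all tested compounds plus 3 SD, cutoff set per campaign, cut at about 30% in these data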;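 note: 0% = DMSO wells and 100% = unlabeled Bim-BH3 peptide competitor; inhibitors lower millipolarization by displacing the labeled peptide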
# GLD-1 TGE inh = GLD-1/TGE RNA complex disruptors, primary screen, biochemical, fluorescence polarization; purified GLD-1 + fluorescein TGE RNA; inhibition, % at 5.96 µM; AID 2280, 2010; hit rate 0.44% among 320,000;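 active = percent inhibition above a per-plate cutoff, the plate mean of test compounds plus 3 SD, cut at about 30% in these data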;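 note: 0% = DMSO wells with GLD-1 and probe and 100% = wells lacking GLD-1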
# EBV gp42 inh = Epstein-Barr virus gp42 inhibitors, primary screen, biochemical, uHTS, fluorescence polarization; inhibition, % (tested at 21.74 µM); Fluorescence polarization binding assay, mP read-out; Glycoprotein 42 (Epstein-Barr virus (strain AG876)), Q1HVG2; hit rate 0.42% among 220,000; in the data active = inhibition above about 50%
# MEX-5 binding = MEX-5 zinc finger RNA-binding disruptors – biochemical, C. elegans, fluorescence polarization, MLPCN library, primary screen | Zinc finger protein mex-5 (Caenorhabditis elegans), Q9XUB2 | MEX-5/FITC-TCR2 RNA binding; stronger effect = lower value | activity score (negative = inhibition of binding), % at 10 µM | hit rate 0.38% among 300,000 | AID 1832, 2009;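 active = inhibition past about -25% in most replicates, and total fluorescence under double the plate's negative control median, limit read from the data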;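 note: 0% = DMSO and -100% = 5 µM competing unlabeled TCR2 RNA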
# eLon inh = inhibitors of E. coli Lon protease, primary screen, biochemical, fluorescence polarization; P0A9M0; purified E. coli Lon protease; inhibition, % at 7.94 µM; hit rate 0.42% among 360,000; in the data active = inhibition above about 13%, passing the limit was not always enough;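 note: 0% = enzyme with probe and DMSO and 100% = no enzyme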
# * hit, by the source's call; ? = inconclusive; nt = no result shown. Sampled rows, rich in hits. Any-hit rate of the full collection: about 1.5%.
SMILES,MCL1-BIM inh,BCLXL inh,GLD-1 TGE inh,EBV gp42 inh,MEX-5 binding,eLon inh
COc1ccc2[nH]c3c(c2c1)CCN1C(=O)C(CC(=O)NCCc2ccccn2)C[C@H](C(=O)N(C(C)C)C(C)C)[C@@]31C (some centres undefined),nt,nt,nt,nt,nt,0
Brc1ccccc1Cn1cnc2ccccc21,10,76*,3,nt,3,5
Cn1cc(S(=O)(=O)N2CCOCC2)cc1C(=O)NCc1ccccc1Cl,-1,0,1,nt,0,2
Nc1ccc2c3c(cccc13)CC2,14,38*,-28,-20,2,-52
O=C(c1ccc(Cl)cc1)C1C2C(=O)N(c3ccccc3)C(=O)C2C2CCCN21 (centres undefined),nt,nt,nt,81*,-29*,6
CC(C)n1c(SCC(=O)Nc2nncs2)nnc1C1CC1,1,3,3,nt,-2,5
Nc1c(C(=O)O)ccc2c1C(=O)c1ccccc1C2=O,13,13,8,-6,-13,-5
O=C(Oc1ccc(C(=S)N2CCCCC2)cc1)c1ccccc1,8,1,6,-16,1,-9
N#Cc1cc([N+](=O)[O-])cnc1NCC(O)CO (centres undefined),7,7,3,-5,1,5
CCC(C)NC(=O)CN1C(=O)c2cccc3cccc1c23 (centres undefined),nt,nt,nt,nt,3,2
CCOC(=O)c1ccc(CC(=O)c2ccc(O)c(O)c2O)o1,nt,nt,nt,4,-27*,10
CC(C)OC(=O)C1=C2SCC(=O)N2C(N)=C(C#N)C1,2,37*,0,-11,3,-14
CSc1nc(NCCCO)c2c3c(sc2n1)CN(C)CC3,4,5,3,30,-4,-2
COc1cccc(N(CC(=O)NC2CCCCC2)C(=O)CCCC(=O)Nc2ccccn2)c1,4,1,3,nt,1,-7
Oc1ccc(C=Nc2cccc3ncccc23)c(O)c1,29,29,55*,-11,1,2
COc1ccc(NC(=S)NNc2ccc(S(=O)(=O)Nc3ccccc3C(=O)O)cc2[N+](=O)[O-])cc1,38,24,-1,-5,-87*,7
O=C(NCc1ccc(F)cc1)c1cc(C2CCCCN2S(=O)(=O)Cc2ccccc2)on1 (centres undefined),nt,nt,nt,nt,nt,-1
Cc1cccc(C2Nc3ccccc3C(=O)N2NC(=O)c2ccc([N+](=O)[O-])cc2)n1 (centres undefined),-4,4,10,-18,-54*,0
C=CCOc1cccc(/C=N/NC(=O)CC(=O)NC2CCCCC2)c1,8,2,4,nt,2,11
O=C(CCN1C(=O)/C(=C\C=C\c2ccccc2)SC1=S)Nc1ccc(C(=O)O)cc1,13,0,-10,nt,?,-32
O=C(N/C(=C\c1ccco1)C(=O)N1CCOCC1)c1ccco1,26,33*,18,-11,-2,6
CCOC(=O)c1c2ccc(OCC(=O)N/N=C/c3ccc(C)cc3)cc2n2ccccc12,4,8,5,43,-29*,3
O=C(Oc1ccc(C(=S)N2CCC(O)CC2)cc1)c1ccc(Cl)cc1,4,100*,7,-1,1,3
Cc1cccn2c(=O)c3cc(C(=O)NCCc4ccccc4)c(=N)n(Cc4ccco4)c3nc12,7,9,4,nt,1,-8
Cc1ccc(CNC(=O)c2ccc(-n3cccc3)cc2)cc1,nt,nt,nt,51*,0,-10
Cc1cc(O)c(-c2cc(O)c(C)cc2O)cc1O,19,20,16,-20,-80*,13
CCCCCCc1cc2cc(C(N)=O)c(=N)oc2cc1O,-39,-24,-31,103*,-14,nt

# Screening data (PubChem BioAssay)
